From PubChem BioAssay
Activity calls are given as the source filed them.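 Rule for the calls: active = compounds giving at least 50% inhibition in the cell-based MKP-3 phosphatase rescue imaging test; inactive = the rest.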

Target: Dual specificity protein phosphatase 6 (Homo sapiens) (UniProt Q16828)
Test: DUSP6 inhibitors restoring Erk phosphorylation by chemical complementation, primary imaging in DUSP6-transfected HeLa (AID 609);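 note: phospho-Erk level distribution per well compared with pooled transfected vehicle control wells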
Settings: HeLa MKP-3 transfected, phospho-Erk imaging KS statistic; at 10 µM; stronger effect = higher value; cells stimulated with TPA for 15 min

Chain of Dual specificity protein phosphatase 6 (Homo sapiens) (Q16828 whole entry, looked up): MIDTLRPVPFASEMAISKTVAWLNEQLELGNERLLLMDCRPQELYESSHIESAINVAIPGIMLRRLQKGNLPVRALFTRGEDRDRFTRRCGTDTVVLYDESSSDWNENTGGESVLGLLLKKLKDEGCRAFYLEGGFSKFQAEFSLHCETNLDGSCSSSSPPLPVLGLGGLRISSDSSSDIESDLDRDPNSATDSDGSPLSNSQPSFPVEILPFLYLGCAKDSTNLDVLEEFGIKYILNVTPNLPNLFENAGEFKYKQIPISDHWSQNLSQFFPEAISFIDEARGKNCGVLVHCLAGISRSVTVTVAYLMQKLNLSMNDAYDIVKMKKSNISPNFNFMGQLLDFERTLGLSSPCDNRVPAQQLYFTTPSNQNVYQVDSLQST

inhibition, inactive:
CCN1CCCC1Cn1cnc2c([nH]c3ccc(C)cc32)c1=O (stereo unspecified) 9.42%, CCOC(=O)CSc1nc(N)c(C#N)c(-c2ccc(OC)cc2)c1C#N 24.7%, CCOC(=O)CC1=C(C(=O)OCC)C(c2cc(OC)c(OC)cc2OC)C(C#N)=C(N)O1 (stereo unspecified) -8.27%, CCCOc1ccc(/C(O)=C2/C(=O)C(=O)N(CCN(C)C)C2c2ccncc2)cc1 (stereo unspecified) -4.7%, CN=C1c2c(-c3ccccc3)c3cc(OC)ccc3n2CCN1C -2.47%, COCCOC(=O)C1=C(C)NC(SCC(=O)NC(C)(C)C)=C(C#N)C1c1ccco1 (stereo unspecified) 7.48%, c1ccc(-c2nnc3n2N=C(c2ccc4c(c2)OCO4)CS3)nc1 -11.5%, C=COC(=O)CSc1nc(-c2cccs2)ccc1C#N -5.62%, Cn1c(=O)oc2cc(C(=O)c3ccccc3)ccc21 1.04%, CCOc1nc(SCCOc2ccc(C)cc2)nc(N(C)C)n1 22.8%, Cc1ccc(CC2CC(=O)N(c3ccc4c(c3)OCCO4)C2=O)cc1 (stereo unspecified) 15.1%, COC(=O)Cn1cc(C(=O)OC)cc(Br)c1=O -8.76%, CCN(CC)CCNC(=O)c1c(C)oc2cc(Br)c(OC)cc12 15.8%, N=c1c2c(-c3ccccc3)c(-c3ccccc3)n(Cc3ccccc3)c2ncn1CCCn1ccnc1 -1.75%, Cc1cc(C)nc(N(C#N)S(=O)(=O)c2ccccc2Cl)n1 -2.07%, CC1(C)Cc2c(sc3nc(SCC#N)n(C4CCCCC4)c(=O)c23)CO1 6.04%
